The campaign covered roughly 310,000 compounds. About 1,200 (0.39%) were called active. The rule behind the calls is not given here. Only a sample is shown. Potency and affinity values are given separately.

This experiment deals with Large T antigen (Simian virus 40) (UniProt P03070). Put plainly: TAg ATPase/helicase activity blockers – biochemical (AID 1903). The note with it: SV40 large T antigen ATPase/helicase inhibition assay; at 20 µM; active compounds read high.
Chain of Large T antigen (Simian virus 40) (P03070 whole entry, looked up): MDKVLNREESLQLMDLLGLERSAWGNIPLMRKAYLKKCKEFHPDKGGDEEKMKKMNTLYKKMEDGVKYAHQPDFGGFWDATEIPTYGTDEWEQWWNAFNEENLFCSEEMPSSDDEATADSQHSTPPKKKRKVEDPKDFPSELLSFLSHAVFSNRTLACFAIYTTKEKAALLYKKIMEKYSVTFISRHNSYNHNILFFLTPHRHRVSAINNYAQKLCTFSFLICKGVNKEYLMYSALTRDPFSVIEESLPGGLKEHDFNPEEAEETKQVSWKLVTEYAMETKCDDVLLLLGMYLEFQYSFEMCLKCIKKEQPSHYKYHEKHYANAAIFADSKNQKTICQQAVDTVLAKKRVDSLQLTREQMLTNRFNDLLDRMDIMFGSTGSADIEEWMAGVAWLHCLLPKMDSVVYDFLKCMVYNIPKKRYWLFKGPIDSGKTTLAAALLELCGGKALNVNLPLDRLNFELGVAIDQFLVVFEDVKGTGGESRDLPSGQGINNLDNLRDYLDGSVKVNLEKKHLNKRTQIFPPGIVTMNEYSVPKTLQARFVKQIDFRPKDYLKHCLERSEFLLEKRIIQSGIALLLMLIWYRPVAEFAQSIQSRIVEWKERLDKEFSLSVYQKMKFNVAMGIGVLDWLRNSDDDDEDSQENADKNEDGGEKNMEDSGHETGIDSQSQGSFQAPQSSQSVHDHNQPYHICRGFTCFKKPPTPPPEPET
A word on the inhibition: it is the relative decrease from the control value, in per cent. As to `COc1ccc(-c2ccc(/C=C3\C(=O)N(c4ccccc4)N=C3c3ccccc3)o2)c([N+](=O)[O-])c1`, the inhibition was 2.08% (inactive). In the case of `O=C1/C(=C\c2ccc(-c3ccccc3[N+](=O)[O-])o2)C(c2ccccc2)=NN1c1ccccc1` it was -3.41% (inactive); in that of `CC1=NOC(=O)/C1=C\c1ccc(-c2ccc(Cl)cc2Cl)o1`, 16.7% (inactive); in that of `Cc1ccc(/C=C2\C(=O)ON=C2c2ccccc2)o1`, -2.84% (inactive). Then `Cc1ccc(C2=NOC(=O)/C2=C\c2ccccc2)cc1`, with 59.5% (inactive); and `O=C(O)/C(=C\c1ccc(-c2ccccc2[N+](=O)[O-])o1)c1ccccc1`, with 10.1% (inactive); and `O=C1COc2ccc(C(=O)COC(=O)c3sc4ccccc4c3Cl)cc2N1`, with 7.71% (inactive). Then `CCOc1ccc(CN(C)CC(=O)Nc2ccc(N3CCOCC3)cc2)cc1OC`, with 6.36% (inactive); and `CC(NC(=O)c1ccccc1F)c1ccccc1` (configuration not stated), with 3.89% (inactive). On to `O=C(NCCNC1CCN(Cc2ccccc2)CC1)c1cccs1`, for which the inhibition is 5.49% (inactive).

With `O=C1CCCC(=O)C1CS(=O)(=O)c1ccccc1`, the inhibition was 14.9% (inactive). In the case of `CCOC(=O)N1CCC(=NNc2nc3ccccc3s2)CC1` it was 8.66% (inactive); in that of `CC1(C)C(=O)Nc2ccccc2N1C(=O)COC(=O)c1ccc(Cl)c(S(=O)(=O)NCc2ccccc2)c1`, 6.69% (inactive). In the case of `O=C(Nc1ccccc1F)c1ccccc1C(=O)Nc1ccccc1F` it was 14.6% (inactive); in that of `CCCCn1c(N)c(N(CCC(C)C)C(=O)CC2CCCC2)c(=O)[nH]c1=O`, 19.1% (inactive); in that of `COc1ccc(CC(=O)NN2C(=O)c3ccccc3C2=O)cc1`, 10.8% (inactive).

As for `N[C@@H](Cc1c[nH]c2ccc(O)cc12)C(=O)O`, the inhibition was 20.5% (inactive). In the case of `O=C1c2ccccc2C(=O)N1CCc1c[nH]c2ccccc12` it was 14.9% (inactive); in that of `O=C(O)Cc1c[nH]c2ccc(O)cc12`, 29.6% (inactive). Then `CC(=O)NCCc1c[nH]c2ccc(OCc3ccccc3)cc12`, with 17% (inactive). In the case of `O=C1c2ccccc2C(=O)N1CCCc1c[nH]c2ccc(Cl)cc12` it was 8.17% (inactive).

As for `COc1ccc2[nH]cc(CCNC(C)=O)c2c1`, the inhibition is -0.22% (inactive). On to `COc1ccccc1CCN1CCCC(CN(C)C(=O)c2ccc3nc[nH]c3c2)C1` (configuration not stated), for which the inhibition is 6.91% (inactive). Then `Cc1ccc(C)c(S(=O)(=O)N2CCCOC2CNC(=O)C(=O)NCCCn2ccnc2)c1` (configuration not stated), with 7.3% (inactive); and `Cc1[nH][nH]c(=O)c1C=NCc1cccc(C(F)(F)F)c1`, with 8.38% (inactive); and `CC(=N)c1c(O)c2ccccc2oc1=O`, with 20.4% (inactive). Take `O=C(Oc1cccc(Cl)c1)N1CCOCC1`: the inhibition was 7.93% (inactive).

With `NS(=O)(=O)c1ccc(NC(=O)COC(=O)c2cccc(S(=O)(=O)N3CCCC3)c2)cc1`, the inhibition was 11.7% (inactive). Turning to `Cc1c(NC(=O)c2cccc(-c3cc4ccccc4oc3=O)c2)cccc1-c1nc2ncccc2o1`, the inhibition is -0.4% (inactive). Then `CCCCNc1nnc(Cc2ccc(Cl)cc2)c(=O)[nH]1`, with 9.41% (inactive); and `COc1ccc(NC2CCCN(C(=O)CCN3CCCO3)C2)cc1` (configuration not stated), with 23% (inactive); and `COc1ccc(NC2CCCN(C(=O)CSc3ccncc3)C2)cc1` (configuration not stated), with 31.4% (inactive). Then `O=C(CCCn1cncn1)N1CCCC(Nc2ccc(F)cc2)C1` (configuration not stated), with 5.07% (inactive); and `COc1ccc(NC2CCCN(C(=O)CCN3Cc4ccccc4C3=O)C2)cc1` (configuration not stated), with 34.5% (inactive); and `COc1ccc(NC2CCCN(C(=O)CCCn3cncn3)C2)cc1OC` (configuration not stated), with 33.9% (inactive). On to `O=C(CSc1ccccc1)N1CCCC(Nc2ccccc2)C1` (configuration not stated), for which the inhibition was 7.87% (inactive). In the case of `COc1ccc(S(=O)(=O)Nc2cc(C(=O)NC3CCCCCC3)ccc2N2CCOCC2)cc1` it was 3.07% (inactive); in that of `CCc1nn(CC(=O)NCCCN2CCCC2=O)c(=O)c2cc3sccc3n12`, -4.15% (inactive); in that of `Cc1ccc(NS(=O)(=O)c2c(C)[nH]c(C)c2C(=O)N2CCCCC2)c(Cl)c1`, -2.05% (inactive). Then `CCOC(=O)c1ccc(NC(=O)C(=O)NCc2ccccn2)cc1`, with -2.35% (inactive); and `CC(C)(CC(=O)O)CC(=O)Nc1ccc2c(c1)ncn2CCc1ccccc1`, with 5.95% (inactive); and `COc1ccc(/C=C2/SC(=O)NC2=O)cc1`, with 12.9% (inactive). With `O=C1NC(=O)/C(=C\c2ccc(Cl)nc2)S1`, the inhibition is 8.29% (inactive).

In the case of `Cc1c(N=C2NC(=O)/C(=C/c3cccc([N+](=O)[O-])c3)S2)c(=O)n(-c2ccccc2)n1C`, the inhibition is 4.3% (inactive). Consider `NC1=NC(=O)S/C1=C\c1ccc(F)cc1`, for which the inhibition is 8.64% (inactive).

In the case of `Cc1c(N=C2C(=O)Nc3ccccc32)c(=O)n(-c2ccccc2)n1C`, the inhibition was 1.2% (inactive). Consider `CCOc1cc(/C=C2\SC(N)=NC2=O)ccc1O`, for which the inhibition was 34.2% (inactive).

As to `CC(C)(C)c1ccc(/C=C2\SC(=O)N=C2N)cc1`, the inhibition is 5.32% (inactive). In the case of `COc1ccc(/C=C2\SC(=O)N=C2N)cc1OC` it was 8.84% (inactive); in that of `CCN(CC)CCSc1nc(O)c(C(C)C)c(=O)[nH]1`, 14.1% (inactive); in that of `COC(=O)[C@@H](Cc1c[nH]c2ccccc12)NC(=O)c1cc(=O)[nH]c2ccccc12`, 2.68% (inactive). Then `CCOc1cc(S(=O)(=O)NC2CCCC2)ccc1Cl`, with 2.79% (inactive); and `O=C(NCc1cccs1)C(=O)c1c[nH]c2ccccc12`, with -25.6% (inactive).

On to `Cc1occc1-c1nnc(SCC(=O)N2CCOCC2)o1`, for which the inhibition is 1.14% (inactive). In the case of `O=S(=O)(Nc1nc2c(s1)CCCC2)c1ccc(Br)cc1` it was -1.56% (inactive); in that of `COc1ccc(/C=C(\NC(=O)c2ccccc2)C(=O)OCC2CCCN3CCCCC23)cc1OC` (configuration not stated), -3.64% (inactive). In the case of `COc1ccc(/C=C/C(=O)OCC(=O)Nc2cc(S(=O)(=O)N(C)C)ccc2Cl)cc1`, the inhibition is 3.97% (inactive). `COc1cccc(NC(=O)c2ccc(N3C(=O)C4CC=C(C)CC4C3=O)cc2)c1` (configuration not stated): the inhibition is 7.31% (inactive). In the case of `Cc1cccc(S(=O)(=O)Nc2nc3ccccc3nc2Nc2ccc3c(c2)OCO3)c1` it was 17.6% (inactive); in that of `Cc1nc2ccc(Br)cc2c2c1CC(CBr)O2` (configuration not stated), 10.6% (inactive); in that of `O=C(O)c1cccc(Nc2c3ccccc3nc3ccccc23)c1`, -9.05% (inactive).

For `Cc1ccc(O)c(Nc2c3ccccc3nc3ccccc23)c1`, the inhibition is 12.6% (inactive).

Values taken from PubChem BioAssay AID1903 (Southern Research Specialized Biocontainment Screening …, 2009).
